Test results as given in PubChem BioAssay (EPA / NIEHS).
Inconclusive results are not listed. Calls of active or inactive are those of the source. Rule for the calls: active = hit-call score of the fitted dose curve at least 0.9, where 1 is the maximum; inconclusive = response in the unintended direction; inactive = score below 0.9.

assay: Tanguay_ZF_120hpf_AXIS_legacy: (Legacy) Oregon State University Tanguay Lab 120 Hour Post-fertilization zebrafish Assay for Body Axis Malformation (AID 2283635);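 for AC50: potency for an increased fraction of larvae scored with body axis malformation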
Procedure: Tanguay_ZF_120hpf_legacy is a whole embryo, multiplexed endpoint assay using zebrafish larvae exposed for 120 hours post fertilization on a 96-well plate.Tanguay_ZF_120hpf_AXIS_legacy is one of one assay component(s) measured or calculated from the Tanguay_ZF_120hpf_legacy assay. It is designed to make measurements of zebrafish development as detected with brightfield microscopy of developing zebrafish embryos.Data from the assay component Tanguay_ZF_120hpf_AXIS_legacy was analyzed into 1 assay endpoints. This assay endpoint, Tanguay_ZF_120hpf_AXIS_legacy, was analyzed in the positive analysis fitting direction relative to DMSO as the negative control and baseline of activity. Using a type of morphology reporter, gain-of-signal activity can be used to understand changes in developmentals as they relate to the whole embryo. To generalize the intended target to other relatable targets, this assay endpoint is annotated to the zebrafish development intended target family, where the subfamily is body axis morphogenesis.
Zebrafish husbandry: Tropical 5D wild-type adult zebrafish were housed in at an approximate density of 1000 per 100 gallon tank at the Sinnhuber Aquatic Research Laboratory, Oregon State University, Corvallis, OR. Each tank was kept at standard laboratory conditions of 28C on a 14-h light/10-h dark photoperiod in fish water consisting of reverse osmosis water supplemented with a commercially available salt (Instant Ocean). Spawning funnels were placed into the tanks the night prior, and embryos were collected and staged. To increase bioavailability, the chorion was enzymatically removed using pronase (63.6mg/ml, >/= 3.5U/mg, Sigma-Aldrich: P5147) at 4 hours post fertilization (hpf) using a custom automated dechorionator.Chemical exposures: Six hpf dechorionated embryos were placed 1 embryo per well in a 96-well plate prefilled with 90 ul of EM using automated embryo placement systems (AEPS). Ten microliters of each row of dilution plate 2 was added to 2 exposure plates. The final DMSO concentration used was 0.64% (vol/vol). Thirty-two embryos were also exposed to 5uM trimethyltin chloride (positive control). Plates were sealed to prevent evaporation and foil covered to reduce light exposure and kept in a 28C incubator. Embryos were statically exposed until 120 hpf. At 24 hpf, embryos were assessed for photomotor response using a custom photomotor response analysis tool (PRAT) and for developmental toxicity endpoints (MO24: mortality at 24 hpf, DP: developmental progression, SM: spontaneous movement, and NC: notochord distortion). At 120 hpf, locomotor activity was measured using Viewpoint Zebralab and assessed for 18 endpoints. Zebrafish acquisition and analysis program (ZAAP), a custom program designed to inventory, acquire, and manage zebrafish data, was used to collect developmental endpoints as either present or absent (i.e., binary responses were recorded). If mortality occurred for an embryo (at either 24 or 120 hpf), the non-mortality endpoints were not measured.

Structure (SMILES) | outcome | AC50
C=CC1(C)OC(=O)N(c2cc(Cl)cc(Cl)c2)C1=O (stereo not given) | inactive | 
CC1=C(C(=O)Nc2ccccc2)SCCO1 | inactive | 
CCOC(=O)C(Cl)Cc1cc(-n2nc(C)n(C(F)F)c2=O)c(F)cc1Cl (stereo not given) |  | 4.23 µM (active)
C=CCC1=C(C)C(OC(=O)C2C(C=C(C)C)C2(C)C)CC1=O (stereo not given) | inactive | 
CCc1nn(C)c(C(=O)NCc2ccc(C(C)(C)C)cc2)c1Cl | inactive | 
CCOc1cc(Oc2ccc(C(F)(F)F)cc2Cl)ccc1[N+](=O)[O-] | inactive | 
CCCCNC(=O)OCC#CI | inactive | 
Cc1ccc(-c2c(Cl)nc(C#N)n2S(=O)(=O)N(C)C)cc1 | inactive | 
OC(c1ccc(Cl)cc1)(c1cncnc1)c1ccccc1Cl (stereo not given) | inactive | 
Cc1cc(Cl)ccc1OCC(=O)O | inactive | 
Cc1c(F)c(F)c(COC(=O)C2C(/C=C(\Cl)C(F)(F)F)C2(C)C)c(F)c1F (stereo not given) |  | 3.4 µM (active)
CO/C=C(/C(=O)OC)c1ccccc1Oc1cc(Oc2ccccc2C#N)ncn1 | inactive | 
CN(C)C(=S)SSC(=S)N(C)C | inactive | 
CNC(=S)S | inactive | 
COc1ccc(C(c2ccc(OC)cc2)C(Cl)(Cl)Cl)cc1 | inactive | 
CCCN(CCC)c1c([N+](=O)[O-])cc(S(N)(=O)=O)cc1[N+](=O)[O-] | inactive | 
CCOC(=O)CC(SP(=S)(OC)OC)C(=O)OCC (stereo not given) |  | 34.6 µM (active)
CCON=C(CC)C1=C(O)CC(c2c(C)cc(C)cc2C)CC1=O (stereo not given) | inactive | 
CCNc1nc(Cl)nc(NC(C)C)n1 | inactive | 
COC(=O)C(C)Oc1ccc(Oc2ccc(Cl)cc2Cl)cc1 (stereo not given) | inactive | 

Structure (SMILES) | outcome | AC50
Fc1ccc(Oc2ccnc3cc(Cl)cc(Cl)c23)cc1 | inactive | 
COC(=O)C=C(C)OP(=O)(OC)OC | inactive | 
N#CC(CCc1ccc(Cl)cc1)(Cn1cncn1)c1ccccc1 (stereo not given) | inactive | 
CS/C(C)=N/OC(=O)N(C)SN(C)C(=O)O/N=C(\C)SC |  | 24.4 µM (active)
CCCCC(CC)COC(=O)c1ccccc1C(=O)OCC(CC)CCCC (stereo not given) | inactive | 
CCCCNC(=O)n1c(NC(=O)OC)nc2ccccc21 | inactive | 
CON(C)C(=O)Nc1ccc(Cl)c(Cl)c1 | inactive | 
COC(=O)c1ccccc1C(=O)OC | inactive | 
CC(C)Oc1cc(-n2nc(C(C)(C)C)oc2=O)c(Cl)cc1Cl | inactive | 
N#Cc1cc(Br)c(O)c(Br)c1 | inactive | 
CCOP(=S)(OCC)SCn1c(=O)oc2cc(Cl)ccc21 | inactive | 
COc1nc(NC(C)C)nc(NC(C)C)n1 | inactive | 
COP(=S)(OC)Oc1nc(Cl)c(Cl)cc1Cl | inactive | 
COc1cnc(OC)n2nc(NS(=O)(=O)c3c(OCC(F)F)cccc3C(F)(F)F)nc12 | inactive | 
O=C(O)c1nc(Cl)ccc1Cl | inactive | 
N#Cc1nn(-c2c(Cl)cc(C(F)(F)F)cc2Cl)c(N)c1S(=O)C(F)(F)F (stereo not given) |  | 4.62 µM (active)
O=C(Nc1ccccc1)Nc1ccnc(Cl)c1 | inactive | 
CC(C)(C)c1ccc(CSc2cnn(C(C)(C)C)c(=O)c2Cl)cc1 | inactive | 
CCCCOC(=O)c1ccccc1C(=O)OCCCC | inactive | 
CCNc1nc(Cl)nc(NCC)n1 | inactive | 
